Results published in PubChem BioAssay.
Active and inactive are the calls of the source. The rule behind the calls is not given here.

Tests used:
[1] = tested on: Botulinum neurotoxin type F light chain protease (Clostridium botulinum); test: Botulinum neurotoxin type F light chain protease inhibition, multiplex microsphere flow cytometry, validation set (AID 588459); conditions: multiplex microsphere protease substrate cleavage assay, at 10 µM, hits give high values
[2] = target: Botulinum neurotoxin type A (Clostridium botulinum) (UniProt P0DPI0); test: BoNT/A light chain protease inhibitors, biochemical, multiplex microsphere flow cytometry, validation set (AID 588460); conditions: at 10 µM, hits give high values
[3] = target: Lethal factor (Bacillus anthracis) (UniProt P15917); test: Lethal factor protease inhibitors, Bacillus anthracis, multiplex microsphere cleavage assay, validation set (AID 588461); conditions: flow cytometry, at 10 µM, hits give high values

Measured: inhibition

CC(C)Oc1ccc(C(CC(=O)O)c2ccc(F)cc2)cc1 (centres undefined)
inactive: [1] 5.2% | [2] 2% | [3] 0.9%

Cc1ccnc2c1NC(=O)c1cccnc1N2C1CC1
inactive: [1] 0.7% | [2] -0.1% | [3] -4.5%

CC(=O)NC1C(OCCOc2ccc(Cl)cc2Cl)OC(COC(C)=O)C(OC(C)=O)C1OC(C)=O (centres undefined)
inactive: [1] -1.5% | [2] -0.3% | [3] -0.7%

COc1ccc(-n2cc(CNCc3cccnc3)c(-c3cccc(F)c3)n2)cc1
inactive: [1] -3.6% | [2] -0.7% | [3] -8.2%

COC(=O)c1ccc(=O)n(Cc2ccco2)c1
inactive: [1] 3.3% | [2] -0.2% | [3] 3.8%

CN1CCC(OC(c2ccccc2)c2ccccc2)CC1
inactive: [1] -0.8% | [2] -0.5% | [3] -5.1%

CCOC(=O)c1ccc2[nH]c(C)c(CCC(C)=O)c(=O)c2c1
inactive: [1] -0.7% | [2] 0.3% | [3] 6%

CC(=O)O[C@]1(C(C)=O)CC[C@H]2[C@@H]3C=C(Cl)C4=CC(=O)CC[C@]4(C)[C@H]3CC[C@@]21C
inactive: [1] -0.5% | [2] -3.3% | [3] -4.2%

COC1CCCCC1Nc1ccc(C)c(C)c1 (centres undefined)
inactive: [1] 1.5% | [2] -0.1% | [3] -5.5%

Cc1ccc(/C=N/NC(=O)C2(C)CC2(Br)Br)cc1 (centres undefined)
inactive: [1] 1.3% | [2] -0.4% | [3] -5.6%

c1ccc2c(c1)CCOC2CNCCCN1CCCCC1 (centres undefined)
inactive: [1] 0.6% | [2] 1.3% | [3] -8.4%

CC(=O)N=c1sc(S(N)(=O)=O)nn1C
inactive: [1] 4.1% | [2] 0.8% | [3] 4.2%

CC(=O)NC(Cc1c[nH]c2ccccc12)C(=O)N/N=C/c1ccccc1 (centres undefined)
inactive: [1] -1.4% | [2] -0.1% | [3] -5.7%

CC(=O)[C@H]1CC[C@H]2[C@@H]3C[C@H](C)C4=CC(=O)CC[C@]4(C)[C@H]3[C@@H](O)C[C@]12C
inactive: [1] 5.1% | [2] 0.9% | [3] -8.6%

CC(C)OC(=O)C1C2C=CC3(CN(CC4CCCO4)C(=O)C13)O2 (centres undefined)
inactive: [1] 0.2% | [2] 0.8% | [3] -2.9%

O=C(NCCc1c[nH]c2ccccc12)OCCSS(=O)(=O)O
inactive: [1] -4.5% | [2] -0.2% | [3] 3.7%

C(=C\c1ccc2ccccc2n1)/c1ccccc1
inactive: [1] 1.3% | [2] 0.8% | [3] -3.3%

O=C(O)CCC(=O)c1ccc(-c2ccccc2)cc1
inactive: [1] -4.5% | [2] -1.1% | [3] 2.1%

COc1ccc2c(c1O)Cc1ccccc1C2=O
inactive: [1] 0% | [2] -0.7% | [3] -3.9%

COc1ccc(CCN2CCC(Nc3nc4ccccc4n3Cc3ccc(F)cc3)CC2)cc1
inactive: [1] -1.8% | [2] 0.4% | [3] 1.2%

O=c1c(-c2ccccc2)c(O)c2cccc3c2n1CCC3
inactive: [1] 3.3% | [2] 0.8% | [3] 10.4%

C[C@]12CCC3C(CC=C4C[C@@H](O)CC[C@@]43C)C1CCC2[C@]1(C)CCC(=O)O1 (some centres undefined)
inactive: [1] 0.6% | [2] -0.3% | [3] -5.1%

C[C@]12CCC(=O)C[C@@H]1CC[C@@H]1[C@@H]2CC[C@]2(C)C=CC[C@@H]12
inactive: [1] 3.9% | [2] 0.7% | [3] -1.3%

CCC(CO)NCCNC(CC)CO (centres undefined)
inactive: [1] 0.2% | [2] 1.5% | [3] -0.2%

COc1ccccc1Oc1c(C)oc2c(CN3CCN(CCO)CC3)c(O)ccc2c1=O
inactive: [1] -2.3% | [2] -1.2% | [3] 1.4%

Cc1ccc(C(=O)NCCNC(=O)c2ccccc2)cc1
inactive: [1] 1.3% | [2] 0.3% | [3] -1.4%

O=C(O)CP(=O)(O)O
inactive: [1] 1.3% | [2] 0.3% | [3] -2.7%

CC(C)CC(=O)NC(NC(=O)CC(C)C)c1cccc([N+](=O)[O-])c1
inactive: [1] 1.7% | [2] -0.3% | [3] 3.9%

Cc1cccc(-n2c(Cc3ccccc3)n[nH]c2=S)c1
inactive: [1] -1.9% | [2] -0.5% | [3] -2.9%

COc1ccc(OCC(=O)N2c3ccc(C)cc3C3CN(C)CCC32)cc1 (centres undefined)
inactive: [1] -4.9% | [2] -0.7% | [3] -2.6%

CCCCNC(=O)NS(=O)(=O)c1ccc(C)cc1
inactive: [1] 1.1% | [2] 1.1% | [3] 1%

Cc1ccccc1NC(=O)C1(C)Cc2ccccc2C(=O)O1 (centres undefined)
inactive: [1] 0.3% | [2] 0.5% | [3] -0.2%

OCCN1CCN(CCCN2c3ccccc3Sc3ccc(Cl)cc32)CC1
inactive: [1] -0.8% | [2] 0.8% | [3] 1.2%

C/C=C(/C(=C/C)c1ccc(O)cc1)c1ccc(O)cc1
inactive: [1] -1.2% | [2] -0.3% | [3] 3.5%

COc1ccc(NC2=C(Cl)C(=O)N(c3ccccc3)C2=O)c(OC)c1
inactive: [1] 3.7% | [2] 1% | [3] -0.3%

COc1ccc(CN(CCC(c2ccc(F)cc2)C2CCOC(C)(C)C2)C(=O)c2ccco2)cc1 (centres undefined)
inactive: [1] -2.6% | [2] -0.3% | [3] 1.6%

O=C(NCCc1c[nH]c2ccccc12)c1cccnc1
inactive: [1] -2.9% | [2] -0.7% | [3] 1.1%

O=C1CCc2cc(OCCCCc3nnnn3C3CCCCC3)ccc2N1
inactive: [1] -0.2% | [2] -0.9% | [3] -5.5%

C[N+](C)(C)CCOP(=O)([O-])OC[C@H](O)CO
inactive: [1] 1.7% | [2] -0.4% | [3] 3.2%

COC(=O)C1=C(C)N(Cc2ccco2)C(=O)/C1=C\c1ccc([N+](=O)[O-])cc1
inactive: [1] 1% | [2] -0.6% | [3] -3.7%

CC(C)NCC(O)COc1ccc(CCOCC2CC2)cc1 (centres undefined)
inactive: [1] -0.9% | [2] -3.6% | [3] 1.3%

COC(=O)c1[nH]c2ccc(C)cc2c1NC(=O)CN1CCc2cc(OC)c(OC)cc2C1
inactive: [1] -1.9% | [2] -1.7% | [3] 2.1%

C[N+]12CCC(CC1)C(OC(=O)C(O)(c1ccccc1)c1ccccc1)C2 (centres undefined)
inactive: [1] 1% | [2] 0.1% | [3] -0.4%

CC(=O)OCC(=O)[C@H]1CC[C@H]2[C@@H]3CCC4=CC(=O)CC[C@]4(C)[C@H]3CC[C@]12C
inactive: [1] -5.8% | [2] -1.1% | [3] -5.7%

Cc1ccc(-n2ncc3c(Nc4cccc(C(=O)O)c4)ncnc32)cc1
inactive: [1] 0.7% | [2] -1.1% | [3] 1.7%

CN1C(C(=O)Nc2ccccn2)=C(O)c2sccc2S1(=O)=O
inactive: [1] 0.5% | [2] -0.2% | [3] -1.1%

O=C(/C=C/c1ccccc1)/C=C/c1ccccc1
inactive: [1] 0.8% | [2] 0.3% | [3] 1.5%

O=C(O)c1ccccc1C(=O)OCCCCOC(=O)c1ccccc1C(=O)O
inactive: [1] 5.9% | [2] -0.6% | [3] 3.5%

O=C(Cc1ccc(Br)cc1)c1ccc(O)cc1O
inactive: [1] -3.5% | [2] -0.4% | [3] -5.4%

CC(C)CC(NC(=O)CNC(=O)C1O[C@@H]2OC(C)(C)O[C@@H]2[C@H]2OC(C)(C)O[C@@H]12)C(=O)O (some centres undefined)
inactive: [1] 2.8% | [2] -2% | [3] 2.8%

c1coc(-c2nnc3n2C2(CCCC2)Cc2ccccc2-3)c1
inactive: [1] 2.5% | [2] -1.4% | [3] -5.9%

CCCCOc1ccc(C(=O)CCN2CCCCC2)cc1
inactive: [1] 3.4% | [2] 1.8% | [3] -1.7%

CC12CCC(C(=O)NCc3ccc4c(c3)OCO4)(CC1=O)C2(C)C (centres undefined)
inactive: [1] 1.9% | [2] 1.2% | [3] 4.8%

CCOc1ccc2oc(-c3ccccc3)c(C(=O)O)c2c1
inactive: [1] -1.1% | [2] -0.2% | [3] -3.1%

COc1ccccc1CCn1cnc2c3cc(C)ccc3n(C)c2c1=O
inactive: [1] -0.5% | [2] -1% | [3] -9.2%

COCCc1ccc(OCC(O)CNC(C)C)cc1 (centres undefined)
inactive: [1] -1.4% | [2] -1.4% | [3] -2.9%

COc1ccc(C(=O)[C@H]2[C@H]3C(=O)N(c4ccccc4)C(=O)[C@H]3C3C=CC=NN32)cc1 (some centres undefined)
inactive: [1] 1.9% | [2] 4.7% | [3] -5.1%

COC(=O)c1cc(COc2ccc3ccc(=O)oc3c2)c(C)o1
inactive: [1] -0.4% | [2] -1.4% | [3] 1%

C=CCNC(=S)N1CCc2c([nH]c3ccccc23)C1C (centres undefined)
inactive: [1] 1.4% | [2] 0.4% | [3] 0.1%

CO[C@@]1(NC(=O)Cc2cccs2)C(=O)N2C(C(=O)O)=C(COC(N)=O)CS[C@@H]21
inactive: [1] -1.9% | [2] 1.4% | [3] -10%

CO[C@@H]1O[C@@H]2COC(c3ccccc3)O[C@@H]2[C@@H](OC)[C@@H]1O (some centres undefined)
inactive: [1] 1.6% | [2] -0.6% | [3] 2.5%

C[C@@H]1C[C@H](Nc2ccccc2)c2ccccc2N1C(=O)c1cccnc1
inactive: [1] 1% | [2] 1% | [3] -2.9%

N#C/C(=C/c1ccccc1)C(=O)NCc1ccccc1
inactive: [1] 5.2% | [2] 0.1% | [3] -7.6%
